Screening results as filed in PubChem.
TGFb SMAD3 inh: blocks TGF-b signaling | Potency, µM (highest dose often 46.1 µM), without a hit: top-dose activity, negative = inhibition, usual class: inhibitors | AID 588855 | 410,000 compounds, 1.2% hits | HepG2 CAGA-GFP TGF-b/SMAD3 reporter, GFP fluorescence, 18 h; TGF-beta stimulated, 500 pg/mL final; further: on the % scale 0 is the no-effect control and ±100 the full control effect; nearly all actives have a fitted effect of over 65% in size
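TGF-beta reporter screen: HEPG2 CAGA-GFP, 1% FBS, 500 pg/mL TGF-beta final, 18 h; per-cell GFP summed per well; curves fitted and categorized by class.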
HepG2 tox: HepG2 cytotoxicity, counter-screen for TGF-b inhibitors; HepG2 CAGA-GFP viability, ATP luminescence, 18 h; Potency, µM (doses to about 46.1 µM), inactives show top-dose activity change, negative = cytotoxicity, actives largely listed as cytotoxic; 410,000 compounds, 0.76% hits
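HepG2 CAGA-GFP cells (1000/well, DMEM with 1% FBS) received compound, then TGF-beta at 500 pg/mL final, and were incubated 18 hours at 37 degrees C. Viability was read by CellTiter-Glo luminescence. Media-only wells were set as complete cell-killing and DMSO as no toxicity.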
HT1080-NT tox: kills 2HG-producing HT-1080-NT fibrosarcoma cells. HT-1080-NT fibrosarcoma viability, CellTiter-Glo ATP luminescence, 48 h. Potency, µM (titrated, usually from 46.1 µM), for inactives: at the highest dose activity, negative = less viability, actives largely listed as cytotoxic. 360,000 compounds, 1.6% hits;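 further: NT is the 2HG producing partner of a matched IDH1 knockdown line; 0% = DMSO-treated cells and -100% = media-only wells without cells; nearly all actives have a fitted effect of over 55% in size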
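Viability of the 2HG-overproducing fibrosarcoma line after 48 hours of compound exposure at 37 degrees C was determined by luminescence with CellTiter-Glo, and concentration-effect curves were then fitted and categorized.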
HT1080 IDH1KD tx: HT-1080 IDH1 knockdown cell toxicity (counter line) | HT-1080 IDH1 knockdown viability, ATP luminescence, 48 h | Potency, µM (doses to about 46.1 µM), for inactives: top-dose activity, negative = toxicity, usual class: cytotoxic | 360,000 compounds, 2% hits | AID 686971;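 further: 0% = DMSO wells and -100% = cell-free medium wells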
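After a 2 h attachment period, IDH1KD HT-1080 cells took pin-transferred compound for 48 h at 37 °C; ATP-based luminescence after 10 min room-temperature reagent incubation reported viability.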
DT40 TDP1 no CPT: qHTS for Inhibitors of human tyrosyl-DNA phosphodiesterase 1 (TDP1): qHTS in cells in absence of CPT; Potency, µM (titrated, usually from 46.2 µM), for the others: at the highest dose activity change, negative = growth inhibition, actives largely listed as inhibitors; 420,000 compounds, 15% hits; DT40 Tdp1-/- hTDP1 cells, no CPT, ATP luminescence, 48 h; AID 686978, 2013; further: on the % scale 0 is the no-effect control and ±100 the full control effect; nearly all actives have a fitted effect of over 55% in size
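Stably hTDP1-transfected Tdp1-null chicken DT40 cells were treated with library compounds minus camptothecin and grown for at least 48 hr at 37 °C, after which cellular ATP was quantified by luminescence.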
DT40 TDP1 CPT: DT40-hTDP1 cell growth loss with CPT; chicken DT40 Tdp1-/-;hTDP1 cells + 20 nM CPT, ATP luminescence, 48 h; Potency, µM (doses to about 46.2 µM), for the others: at the highest dose activity change, negative = growth inhibition, usual class: inhibitors; 420,000 compounds, 12% hits; further: on the % scale 0 is the no-effect control and ±100 the full control effect; nearly all actives have a fitted effect of over 55% in size
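Chicken DT40 Tdp1-/- cells stably complemented with human TDP1 were seeded at 400 cells/well in medium containing 20 nM camptothecin, exposed to pin-transferred compounds, and grown at 37 °C for at least 48 hr. Viability was read as ATP luminescence.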
* marks the source's active call; other numbers are inactive results; u = inconclusive; x = no result given. This is a sample that favours compounds with a hit; in the whole collection about 17% have one here. The call rests on the fitted dose curve; in most records, active means well fitted curve in the direction sought with a large enough effect; inconclusive means small, poorly fitted or top-dose-only effect, or another doubt; inactive means no such curve, though single readings can be large; an effect the other way counts as inactive or inconclusive. Potency means the concentration at half of the fitted maximal effect.

SMILES	TGFb SMAD3 inh	HepG2 tox	HT1080-NT tox	HT1080 IDH1KD tx	DT40 TDP1 no CPT	DT40 TDP1 CPT
COc1ccc(-c2cc(C)no2)cc1S(=O)(=O)N1CCCCC1	-9%	-16%	-6%	-5%	-22%	u
Nc1ccc(S(=O)(=O)c2ccc(N3CCOCC3)c(N)c2)cc1	-4%	-20%	-2%	-20%	21µM*	-23%
COc1ccc(OC)c(NC(=O)CSc2ncc3c(n2)-c2ccccc2N(C)S3(=O)=O)c1	4%	0%	x	x	u	u
CN(C)c1ccc(CNC(=O)c2cc3cc(S(=O)(=O)N4CCCCC4)ccc3n2C)cc1	u	-1%	x	x	u	u
CC(C)(C)OC(=O)N1CCC(c2c(C(=O)NCCN3CCC(Cc4ccccc4)CC3)cnn2-c2ccc(F)cc2)CC1	u	-110%	x	x	5.2µM*	5.2µM*
CC(C)CN1CCC1(C)C(=O)Nc1cc(-c2ccccc2)nn1C (stereo unspecified)	-42%	-21%	6%	21%	u	u
CC(=O)Oc1oc(-c2ccccc2)nc1/C=N/c1ccccn1	-15%	-16%	12%	0%	21µM*	16µM*
O=C(COc1nsnc1N1CCOCC1)Nc1cccc(Cl)c1	19%	-2%	7%	0%	-12%	-5%
O=C(c1ccc2c(c1)N(Cc1ccccc1)C(=O)c1ccccc1S2(=O)=O)N1CCN(c2ccccn2)CC1	x	6%	x	x	21µM*	u
O=C(NCc1nc2ccccc2[nH]1)C1=C[C@H](c2ccccc2)C[C@H](OCc2ccc(CO)cc2)O1	-11%	-2%	-15%	-5%	u	u
CCOC(=O)c1cc(-c2ccc(F)cc2)n(CCC(=O)Nc2cc(OC)cc(OC)c2)c1C	u	-20%	x	x	16µM*	15µM*
Oc1ccc2ccccc2c1/C=C/c1ccc2c(Br)cc(Br)c(O)c2n1	u	-83%	u	29µM*	5.2µM*	3.7µM*
Cc1nn(-c2ccccc2)cc1/C=N/NC(N)=S	u	2%	2%	14%	u	18µM*
CC(=O)c1ccc(S(=O)(=O)NCC(=O)Nc2nc3ccccc3[nH]2)cc1	2%	2%	-19%	-10%	-19%	-11%
CCc1nc2ccc(C(=O)Nc3ccc(OC)c(OC)c3)cn2c1N(CCC(C)C)CCN(C)C	24%	-31%	u	u	u	u
CCOC(=O)c1cc(-c2ccccc2)sc1NC(=S)Nc1cc(C)ccn1	-39%	-1%	26%	13%	10µM*	u
CCN(CC)CCCN(C(=O)c1ccco1)c1nc(-c2ccc(C)cc2)cs1	u	-77%	u	u	u	18µM*
CC(C)CNc1nnnc2c1sc1nc(N3CCOCC3)c3c(c12)CCCC3	21%	38%	17%	6%	u	u
